Reference: PubChem BioAssay (NCI)
Compounds without any hit were thinned out: in the full panel of roughly 83,000, 20% have a hit.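 Method: cells in 96-well plates; compound added at one concentration; 48 h incubation; percent growth measured; values under 10 scored active.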 Activity calls are given as the source filed them.

Columns and labels:
Test in all cases: NCI-60 one-dose screen, 48 h (100 = growth as untreated, 0 = no growth, -100 = all killed)
Settings in all cases: 10 µM unless noted
SK-MEL-2 melanoma = tested on: SK-MEL-2 melanoma
EKVX NSCLC = tested on: EKVX NSCLC
SN12C renal = tested on: SN12C renal
UO-31 renal = tested on: UO-31 renal
TK-10 renal = tested on: TK-10 renal
ACHN renal = tested on: ACHN renal
CAKI-1 renal = tested on: CAKI-1 renal
A498 renal = tested on: A498 renal
CCRF-CEM leukemia = tested on: CCRF-CEM leukemia
MOLT-4 leukemia = tested on: MOLT-4 leukemia

Measured: growth

COc1ccc(-c2cc(-c3ccc(Cl)cc3)c(C#N)c(=O)n2CCCCCC(=O)Nc2ccccc2N)cc1
active: CAKI-1 renal 7.69%
inactive: SK-MEL-2 melanoma 58.5% | EKVX NSCLC 51.5% | SN12C renal 41.9% | UO-31 renal 43% | TK-10 renal 78.3% | ACHN renal 34.2% | A498 renal 39.1% | CCRF-CEM leukemia 32.5% | MOLT-4 leukemia 35.2%

COc1ccc(C2CC(c3ccc(Nc4nc(Nc5ccc(F)cc5)nc(Nc5ccc(Cl)cc5)n4)cc3)=NN2C(C)=O)cc1 (stereo not given)
inactive: SK-MEL-2 melanoma 96.1% | EKVX NSCLC 109% | SN12C renal 103% | TK-10 renal 103% | ACHN renal 91.7% | CAKI-1 renal 108% | A498 renal 129% | CCRF-CEM leukemia 124% | MOLT-4 leukemia 93%
active: UO-31 renal -65.4%

COc1cc(/C=C/c2c(C(C)=O)c(C)nc3ccccc23)cc(OC)c1OC
active: A498 renal -23.8%
inactive: SK-MEL-2 melanoma 47.9% | EKVX NSCLC 52.4% | SN12C renal 35.3% | UO-31 renal 36.7% | TK-10 renal 78.8% | ACHN renal 37.6% | CAKI-1 renal 24.7% | CCRF-CEM leukemia 21.3% | MOLT-4 leukemia 33.6%

N#C/C(=C\c1ccc(F)cc1)n1nc2cccc(F)c2n1
inactive: SK-MEL-2 melanoma 58.7% | EKVX NSCLC 71.1% | SN12C renal 76.2% | UO-31 renal 41% | TK-10 renal 60.7% | ACHN renal 42.9% | CAKI-1 renal 24.8% | A498 renal 11.7% | CCRF-CEM leukemia 25.6% | MOLT-4 leukemia 52.3%

COc1cc(C(=O)/C=C/c2ccc(OCCCCCC[P+](c3ccccc3)(c3ccccc3)c3ccccc3)cc2)cc(OC)c1OC
inactive: CAKI-1 renal 13.2% | CCRF-CEM leukemia 20.3% | MOLT-4 leukemia 14%
active: SK-MEL-2 melanoma -67.3% | EKVX NSCLC -9.14% | SN12C renal -63.8% | UO-31 renal 1.6% | TK-10 renal -72% | ACHN renal -44.5% | A498 renal -42%

CCOC(=O)C1=C(N)Oc2c(sc3c(C)cccc23)C1c1ccc(Cl)cc1 (stereo not given)
inactive: SK-MEL-2 melanoma 46.6% | EKVX NSCLC 48.3% | SN12C renal 38.6% | UO-31 renal 38.5% | TK-10 renal 78.7% | ACHN renal 39.5% | CCRF-CEM leukemia 17% | MOLT-4 leukemia 32.9%
active: CAKI-1 renal 2.8% | A498 renal 3.91%

Cc1ccc(NC2=C(Cl)C(=O)c3nc(C)ccc3C2=O)cc1
active: SK-MEL-2 melanoma -23.8% | SN12C renal -70.4% | UO-31 renal -80.6% | ACHN renal -98.1% | CAKI-1 renal -72% | CCRF-CEM leukemia 0.58% | MOLT-4 leukemia -13.5%
inactive: EKVX NSCLC 58.6% | TK-10 renal 130% | A498 renal 91%

COc1ccc2sc3c(NCCCN(C)C)nc4ccccc4c3c(=O)c2c1
active: CCRF-CEM leukemia 4.23% | MOLT-4 leukemia -16.2%
inactive: SK-MEL-2 melanoma 95.9% | EKVX NSCLC 70% | SN12C renal 72.3% | UO-31 renal 48.4% | TK-10 renal 78% | ACHN renal 69.9% | CAKI-1 renal 63% | A498 renal 17.4%

N#Cc1c(-c2ccccc2)nc(SCC(=O)Nc2nc(-c3ccc(Cl)cc3)cs2)[nH]c1=O
inactive: SK-MEL-2 melanoma 92.3% | EKVX NSCLC 106% | SN12C renal 104% | UO-31 renal 83.2% | TK-10 renal 110% | ACHN renal 103% | CAKI-1 renal 89% | A498 renal 87.7% | CCRF-CEM leukemia 92.2% | MOLT-4 leukemia 89.8%

CNC(=O)c1[nH]cc(-c2ccccc2)c1-c1cc(OC)c2c(c1OC)OCO2
inactive: SK-MEL-2 melanoma 102% | EKVX NSCLC 98% | SN12C renal 91.1% | UO-31 renal 83.8% | TK-10 renal 106% | ACHN renal 95.8% | CAKI-1 renal 76.5% | A498 renal 95.4% | CCRF-CEM leukemia 108% | MOLT-4 leukemia 101%

CC1=C(C)C(=O)C(Nc2cccc(C(=O)OC(C)(C)C)c2)=C(Br)C1=O
inactive: SK-MEL-2 melanoma 106% | EKVX NSCLC 103% | SN12C renal 85.7% | UO-31 renal 71.6% | TK-10 renal 122% | ACHN renal 87.5% | CAKI-1 renal 96.4% | A498 renal 87.3% | MOLT-4 leukemia 12.5%
active: CCRF-CEM leukemia 8.53%

O=CN(SSN(C=O)C1CCCCC1)C1CCCCC1
inactive: SK-MEL-2 melanoma 111% | EKVX NSCLC 95.3% | SN12C renal 99.7% | UO-31 renal 60.6% | TK-10 renal 106% | ACHN renal 105% | CAKI-1 renal 101% | A498 renal 116% | CCRF-CEM leukemia 111% | MOLT-4 leukemia 65.2%

Cc1cc(=O)oc2cc(OC(=O)N3CCN(C)CC3)ccc12
inactive: SK-MEL-2 melanoma 116% | EKVX NSCLC 99.2% | SN12C renal 97.9% | UO-31 renal 85.3% | TK-10 renal 125% | ACHN renal 96.6% | CAKI-1 renal 89.7% | A498 renal 105% | CCRF-CEM leukemia 104% | MOLT-4 leukemia 97.7%

Cc1nc(/N=C(\N)NC(=O)Nc2ccccc2Cl)sc1C
inactive: SK-MEL-2 melanoma 45.6% | EKVX NSCLC 48.7% | SN12C renal 42.7% | UO-31 renal 58.1% | TK-10 renal 70.7% | ACHN renal 52.3% | CAKI-1 renal 30.9% | CCRF-CEM leukemia 16.4% | MOLT-4 leukemia 43.6%
active: A498 renal -15.9%

COc1ccc(/C=C(\C#N)n2nnc3c(F)cccc32)cc1
inactive: SK-MEL-2 melanoma 24.1% | EKVX NSCLC 32.3% | SN12C renal 24.2% | UO-31 renal 39.4% | TK-10 renal 45.3% | ACHN renal 28.3% | CAKI-1 renal 24.8% | CCRF-CEM leukemia 18.9% | MOLT-4 leukemia 14.4%
active: A498 renal -29.1%

CCOC(=O)NCCc1ccccc1
inactive: SK-MEL-2 melanoma 104% | EKVX NSCLC 111% | SN12C renal 99.2% | UO-31 renal 76.3% | TK-10 renal 112% | ACHN renal 110% | CAKI-1 renal 86% | A498 renal 110% | CCRF-CEM leukemia 116% | MOLT-4 leukemia 90.1%

O=c1ccn(Cc2cn(-c3c4ccccc4nc4ccccc34)nn2)c(=O)[nH]1
inactive: SK-MEL-2 melanoma 98% | EKVX NSCLC 103% | SN12C renal 92.7% | UO-31 renal 88% | TK-10 renal 93.8% | ACHN renal 95.4% | CAKI-1 renal 96.8% | A498 renal 81.8% | CCRF-CEM leukemia 83.9% | MOLT-4 leukemia 79.5%

COc1cccc(-c2nc(-c3ccc(NC(=O)OC(C)C)cc3)[nH]c2-c2ccnc(Br)c2)c1
active: UO-31 renal 9.01% | A498 renal -4.13%
inactive: SK-MEL-2 melanoma 25.6% | EKVX NSCLC 27.6% | SN12C renal 30.8% | TK-10 renal 48.6% | ACHN renal 14.5% | CAKI-1 renal 28% | CCRF-CEM leukemia 18.3% | MOLT-4 leukemia 10.3%

C=C1C(=O)O[C@H]2[C@H]1CC/C(COC(=O)C(C)c1ccc(CC(C)C)cc1)=C\CC[C@@]1(C)O[C@@H]21 (stereo not given in full)
inactive: SK-MEL-2 melanoma 36.7% | EKVX NSCLC 46.2% | SN12C renal 35.2% | TK-10 renal 62% | CAKI-1 renal 79.1% | A498 renal 92.7%
active: UO-31 renal -87.6% | ACHN renal -94.6% | CCRF-CEM leukemia 4.97% | MOLT-4 leukemia -3.37%

c1ccc2cc(C[n+]3ccn(CCCCCCCCCCCCn4cc[n+](Cc5ccc6ccccc6c5)c4)c3)ccc2c1
inactive: UO-31 renal 24.2% | ACHN renal 10.5% | CAKI-1 renal 41.9%
active: SK-MEL-2 melanoma -69.9% | EKVX NSCLC -62.6% | SN12C renal -76.4% | TK-10 renal -48.2% | A498 renal -32.6% | CCRF-CEM leukemia -68.3% | MOLT-4 leukemia -69.7%

COc1ccc(-c2conc2-c2ccccc2)cc1
active: TK-10 renal 6.72% | A498 renal -14%
inactive: SK-MEL-2 melanoma 41.6% | EKVX NSCLC 52.7% | SN12C renal 33.2% | UO-31 renal 45.2% | ACHN renal 36.5% | CAKI-1 renal 33.5% | CCRF-CEM leukemia 25.7% | MOLT-4 leukemia 34.4%

Cc1nc2ccccc2c(/C=C/c2ccc(Cl)cc2)c1C(=O)/C=C/c1cccs1
inactive: SK-MEL-2 melanoma 90.9% | EKVX NSCLC 80.9% | SN12C renal 72% | UO-31 renal 54.3% | TK-10 renal 125% | ACHN renal 78.3% | CAKI-1 renal 46.2% | A498 renal 40.9% | CCRF-CEM leukemia 59.6% | MOLT-4 leukemia 54.7%
